ALDH1A1 block – blocks purified human ALDH1A1 activity | Purified ALDH1A1, NADH fluorescence, propionaldehyde substrate | 220,000 tested, 7.3% active | Potency, µM (highest dose often 75.3 µM), without a hit: top-dose activity, negative = inhibition, most hits filed as inhibitors;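 further: potency means the concentration at half of the fitted maximal effect; plate controls were no enzyme wells and a reference inhibitor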
Target sequence (P00352 whole entry, looked up): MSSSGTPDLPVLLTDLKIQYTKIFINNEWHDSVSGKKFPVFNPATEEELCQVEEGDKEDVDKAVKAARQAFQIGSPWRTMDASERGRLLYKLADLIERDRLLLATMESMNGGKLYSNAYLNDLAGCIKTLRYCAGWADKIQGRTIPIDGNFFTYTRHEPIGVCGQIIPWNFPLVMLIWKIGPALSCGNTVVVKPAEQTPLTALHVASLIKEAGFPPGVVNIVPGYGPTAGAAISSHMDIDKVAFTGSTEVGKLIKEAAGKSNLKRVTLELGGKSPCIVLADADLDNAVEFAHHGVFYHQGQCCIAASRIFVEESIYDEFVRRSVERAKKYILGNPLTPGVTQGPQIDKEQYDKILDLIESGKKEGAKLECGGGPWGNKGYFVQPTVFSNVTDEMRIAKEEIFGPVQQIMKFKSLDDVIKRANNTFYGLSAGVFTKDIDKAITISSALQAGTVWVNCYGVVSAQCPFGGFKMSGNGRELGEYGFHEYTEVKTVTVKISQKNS
PNC inhibitor – inhibitors of perinucleolar compartment assembly; 140,000 tested, 3.1% active; PC3M PTB-GFP, PNC prevalence imaging, 16 h; active compounds read low; activity change (PNC), negative = inhibition, % at 10 µM;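 active means readout at or below -70, meaning at least 70% loss of cells showing the perinucleolar compartment, a nuclear body marking cancer cells; inconclusive means readout between -30 and a set limit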;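 further: plate controls were DMSO wells for no effect and camptothecin positive control wells for full effect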
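Read-out is percentage of cells bearing a perinucleolar compartment, from automated 20x imaging of fixed, Hoechst-stained PC3M PTB-GFP cells. Cells were seeded 4 h, then exposed 16 h to compound (23 nl of library stock) in duplicate plates.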
LMNA splice mod – modulators of lamin A splicing; Potency, µM (highest dose often 46.1 µM), for the others: at the highest dose ratio change, negative = inhibition, usual class: inhibitors; 200,000 tested, 0.01% active; HeLa LMNA splicing GFP/RFP minigene ratio, 48 h; AID 1487; active means well fitted inhibition curve with a large enough effect in the signal ratio, with a control signal flat, not every such curve was filed as active; inconclusive means small, poorly fitted or top-dose-only effect, or effect the other way, or a change in a side signal; the % refers to the signal ratio; further: potency means the concentration at half of the fitted maximal effect
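Read-out is the ratio of GFP to DsRed2 object intensity, acquired by 488 nm laser-scanning cytometry on HeLa lamin A-EGFP minigene reporter cells. Compound incubation 48 hrs at 37 °C in Opti-MEM with 2% FBS; DMSO 0.5% final.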
12-hLO inh – blocks human 12-lipoxygenase activity | AID 1452 | 150,000 tested, 0.12% active | Potency, µM (highest dose often 57.1 µM), without a hit: top-dose activity change, negative = inhibition, hits mostly inhibitors | P18054 | purified 12-hLO, xylenol orange hydroperoxide absorbance; active means well fitted inhibition curve with a large enough effect; inconclusive means small, poorly fitted or top-dose-only effect; further: potency means the concentration at half of the fitted maximal effect; nearly all actives have a fitted effect of over 55% in size
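Purified human 12hLO (150 nM final) was preincubated with compounds for 15 min at room temperature in 25 mM Hepes pH 7.0, 0.01% Triton X-100, then reacted with 40 uM arachidonic acid for 30 min. Hydroperoxide was detected with ferrous iron/xylenol orange.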
HPGD block – blocks human HPGD enzyme activity; 150,000 tested, 4.3% active; Potency, µM, without a hit: top-dose activity change, negative = inhibition, usual class: inhibitors; purified HPGD, NADH fluorescence kinetic, PGE2 substrate; P15428; further: potency means the concentration at half of the fitted maximal effect
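20 nM HPGD preincubated 15 min at room temperature with compound in 50 mM Tris-HCl pH 8, 0.01% Tween 20. Started with 1 mM NAD+ and 30 uM prostaglandin E2; NADH fluorescence (360/450 nm) read 5 times over 30-s intervals, last minus first.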
* hit, by the source's call; ? = inconclusive; . = not tested or not shown; ! = repeats disagree; [ ] = dose if it differs, or a comment. A selection: hits, their analogues and other compounds. The true share with any hit is near 10%. Unless noted, the call rests on the fitted dose curve; in most records, active means well fitted inhibition curve with a large enough effect (not every such curve was filed as active); inconclusive means small, poorly fitted or top-dose-only effect, or another doubt; inactive means no such curve, though single readings can be large or run the other way. Unless noted, on the % scale 0 is the no-effect control and ±100 the full control effect.

SMILES	ALDH1A1 block	PNC inhibitor	LMNA splice mod	12-hLO inh	HPGD block
COc1ccccc1O	-7%	.	-7%	-2%	0%
NC(=O)c1c(N)sc2c1CCCCC2	14µM*	-1	3%	-15%	?
Cc1cc(O)c(C(C)(C)C)cc1Sc1cc(C(C)(C)C)c(O)cc1C	?	.	.	-3%	-28%
O=C(c1cc(C(F)(F)F)cc(C(F)(F)F)c1)N1CCC2(CCN(Cc3nccs3)CC2)CC1	15%	.	.	-3%	-1%
Cn1ncc(Cl)c1C(=O)Nc1ccc(Cl)cn1	3%	-100*	-10%	-5%	-17%
CCn1c(N)c(C(=O)NCc2ccc3c(c2)OCO3)sc1=S	20µM*	?	-1%	-5%	16µM*
COc1ccc(CNC(=O)c2ccc(C(C)(C)C)cc2)cc1	9%	.	.	.	.
CCN(c1ccccc1)S(=O)(=O)c1cc(C(=O)Nc2ccc(Br)cc2)ccc1F	28µM*	14	?	-8%	?
CC1(C)C(=O)C2(CCCCC2)C(=O)OC1c1ccc(O)cc1 (stereo unspecified)	3%	-28	8%	-6%	-11%
CCOC(=O)C1CCN(C(=O)CSc2ccc(Cl)cc2)CC1	-1%	-100*	?	2%	-7%
COc1ccc(S(=O)(=O)NCCc2sc3nc(-c4ccc(C)cc4)nn3c2C)cc1C	.	.	-19%[46 µM]	.	.
Cc1ccc2[nH]c(=O)c(CNC(C)(C)C)cc2c1	?	-107*	-10%	-6%	?
Cc1c(C)n(CC(O)CN2C(=O)c3ccccc3S2(=O)=O)c2ccccc12 (stereo unspecified)	14µM*	?	3%	-2%	20µM*
COc1ccc(C(=S)NCS(=O)(=O)c2ccc(C)cc2)cc1	22µM*	-24	1%	-24%	25µM*
CCOc1nc2cccc(C(=O)OC(C)OC(=O)OC3CCCCC3)c2n1Cc1ccc(-c2ccccc2-c2nn[nH]n2)cc1 (stereo unspecified)	0%	.	.	-7%	?
O=C(COn1nnc2ccc(C(F)(F)F)cc21)Nc1c(Cl)cccc1Cl	5%	?	14%	-1%	-16%
Cc1nc2c(C)cccc2cc1C(=O)N/N=C/c1ccc(N(C)C)cc1	11µM*	-30	?	9%	-18%
Cc1nc2nc(SCC(=O)C(C)(C)C)[nH]c2cc1Br	?	4	-3%	-3%	?
CC1CCc2nn(CC(=O)NC3CCCC(C)C3C)cc2C1 (stereo unspecified)	2%	-26	-15%	-6%	14µM*
CC1=CC(C)(C)N2C(=O)C(=O)c3cc(OC(=O)c4ccco4)cc1c32	0.63µM*	.	.	.	.
Cc1c(C(=O)NCCc2ccccc2)oc2ccc(S(=O)(=O)N3CCOCC3)cc12	-15%	?	-10%	4%	-10%
CCC(=O)N1c2ccccc2CC1C(=O)NCCCN1CCN(c2ccc(F)cc2)CC1 (stereo unspecified)	.	.	-20%[46 µM]	.	.
COc1ccc(CCC(C)Nc2ccccc2F)cc1 (stereo unspecified)	-4%	-4	1%	2%	-9%
CC(=O)N1CCN(c2ccccc2NC(=O)c2ccc(-c3cccc([N+](=O)[O-])c3)o2)CC1	14µM*	.	?	.	.
c1ccc(CN2CCN(C(c3ccccc3)c3nnnn3Cc3ccccc3)CC2)cc1 (stereo unspecified)	-13%	25	0%	1%	-9%
SMILES	ALDH1A1 block	PNC inhibitor	LMNA splice mod	12-hLO inh	HPGD block
COc1ccc(C(=S)Nc2ccc(C)cc2)cc1	?	128	-2%	4%	22µM*
Cc1ccc(/C=C/C2=NN(Cc3ccccc3)C(=O)CC2)cc1	?	23	-2%	-9%	?
Cc1nn2c(=O)cc(COC(=O)c3ccccc3NC(=O)C3CCCCC3)nc2s1	.	.	4%[46 µM]	.	.
COC(=O)CN1C(=S)N(c2ccc(Cl)cc2)C(=O)C1CC(=O)Nc1ccc(Cl)cc1 (stereo unspecified)	-5%	41	?	-6%	32µM*
S=C(c1ccc(-c2ccccc2Cl)o1)N1CCOCC1	7.9µM*	?	13%	-18%	8.9µM*
O=c1ccn(CCc2c[nH]c3ccccc23)c2c1CCCC2	14µM*	.	-9%[46 µM]	.	.
S=C(Nc1ccc(Cl)cc1Cl)N1CCCCC1	-8%	?	?	-4%	-7%

Screening data as filed in PubChem.
